Measurements as given in PubChem BioAssay (EPA / NIEHS).
Several values for one entry are separate records, joined by “and”; a condition that tells them apart may be missing. Identical values can stand only once. Records with an inconclusive call do not appear. More than one record can exist for a structure, and the calls need not agree. Activity calls are given as the source filed them. How the source made its calls, unless noted: active means hit-call score of the fitted dose curve at least 0.9, where 1 is the maximum; inactive means score below 0.9.

Tests used:
[1] = APR_HepG2_CellCycleArrest_1hr: Apredica 1-hour HepG2 Assay for Cell Cycle Arrest (AID 2282666); settings: high-content imaging, actives raise or lower the signal
Method in brief: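 Cell cycle arrest scored from nuclear DNA content (Hoechst 33342) using high-content imaging of fixed HepG2 cells after 1 h treatment across 0.39–200 uM, in duplicate. Gain or loss fitted relative to 0.5% DMSO.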

[2] = ACEA_ER_80hr: ACEA Biosciences xCELLigence Real-Time Cell Analysis on Estrogen Receptor Agonism for Proliferation (AID 2282667; active means hit-call score of the fitted dose curve at least 0.9, where 1 is the maximum); settings: T47D proliferation, impedance (xCELLigence), 80 h
Method in brief: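 Impedance readout (RT-CES) of T47D proliferation at 80 h post-dose; gain of signal vs DMSO baseline. Compounds: 8 conc, 1:4 serial, top 100 uM final, ≤0.5% DMSO; biological duplicate.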

[3] = APR_HepG2_MicrotubuleCSK_1hr: Apredica 1-hour HepG2 Assay for Microtubule CSK Stabilty (AID 2282669); settings: HepG2 microtubule cytoskeleton imaging, actives raise or lower the signal
Method in brief: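 Alpha-tubulin immunofluorescence, imaged by automated high-content microscopy with Hoechst nuclear segmentation, measured cytoskeletal change after 1 h dosing of HepG2 at 0.39–200 uM in 0.5% DMSO. Activity fitted in both directions relative to DMSO.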

[4] = APR_HepG2_NuclearSize_1hr: Apredica 1-hour HepG2 Assay for Nuclear Size (AID 2282670); settings: high-content imaging, actives raise or lower the signal
Method in brief: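 Nuclear size measured by high-content imaging of Hoechst 33342 nuclear stain after formaldehyde fixation; human HepG2 line exposed 1 hr to compounds at 0.39–200 uM in 0.5% DMSO, with bidirectional curve fitting relative to DMSO.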

[5] = APR_HepG2_p53Act_1hr: Apredica 1-hour HepG2 Assay for p53 Activation (AID 2282671); settings: high-content imaging, actives raise or lower the signal
Method in brief: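 After 1 h exposure (0.39–200 uM, 0.5% DMSO final, duplicates), fixed HepG2 cells were labelled with anti-p53 antibody plus Hoechst nuclear stain. Fluorescence quantified by automated 20x imaging; changes fitted in both directions against DMSO.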

[6] = APR_HepG2_MitoticArrest_1hr: Apredica 1-hour HepG2 Assay for Mitotic Arrest (AID 2282672); settings: high-content imaging, actives raise or lower the signal
Method in brief: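 Ten-point concentration series (0.39 to 200 uM, duplicates, 0.5% v/v DMSO) applied to human HepG2 liver cells for 1 hr. High-content imaging of phospho-histone H3 and Hoechst-stained nuclei after fixation and permeabilization; DMSO-normalised bidirectional fit.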

[7] = APR_HepG2_MitoMembPot_1hr: Apredica 1-hour HepG2 Assay for Mitochondrial Membrane Potential (AID 2282675); settings: imaging, actives raise or lower the signal
Method in brief: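 Mitochondrial membrane potential read as MitoTracker Red CMXRos intensity by automated imaging of fixed HepG2 cells. Dye at 250 nM for 30 min pre-fixation; compounds 0.39 to 200 uM for 1 hour, duplicate wells, 0.5% DMSO.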

[8] = APR_HepG2_CellCycleArrest_24hr: Apredica 24-hour HepG2 Assay for Cell Cycle Arrest (AID 2282905); settings: imaging, actives raise or lower the signal;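 further: cell cycle arrest scored as ratio of 2N to 4N nuclear DNA content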
Method in brief: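 Readout: Hoechst 33342 nuclear DNA content by high-content fluorescent imaging, six images/well, 20x. Human HepG2 liver cells, 24 hr compound exposure, 0.39–200 uM, final DMSO 0.5% v/v. Gain or loss fitted relative to DMSO baseline.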

[9] = APR_HepG2_StressKinase_1hr: Apredica 1-hour HepG2 Assay for Stress Kinase (AID 2282906); settings: HepG2 stress kinase (phospho-c-Jun) imaging, actives raise or lower the signal
Method in brief: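 High-content imaging of phospho-c-Jun immunostaining (with Hoechst nuclear identification) after a 1 h exposure of HepG2 cells to 10 concentrations from 0.39 to 200 uM, final DMSO 0.5%. Fitted bidirectionally against DMSO.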

[10] = APR_HepG2_NuclearSize_24hr: Apredica 24-hour HepG2 Assay for Nuclear Size (AID 2282907); settings: high-content imaging, actives raise or lower the signal
Method in brief: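 Read-out: nuclear diameter from Hoechst 33342 (2 ug/mL) imaging of fixed HepG2 cells, 20x, six fields/well. Compounds ran at 0.39–200 uM for 24 hr, 0.5% DMSO final. Gain or loss was fitted bidirectionally relative to the DMSO baseline.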

[11] = APR_HepG2_CellLoss_24hr: Apredica 24-hour HepG2 Assay for Cell Loss (AID 2282908); settings: high-content imaging;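 on AC50: fit in both directions so a hit may be cell loss or gain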
Method in brief: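 Read-out: Hoechst 33342-stained nuclei counted by automated fluorescence imaging after formaldehyde fixation and Triton permeabilization. Ten concentrations, 0.39 to 200 uM, duplicate wells, 0.5% DMSO final. Gain or loss of signal fitted relative to DMSO baseline.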

[12] = APR_HepG2_MicrotubuleCSK_24hr: Apredica 24-hour HepG2 Assay for Microtubule CSK Stabilty (AID 2282909); settings: HepG2 microtubule cytoskeleton imaging, actives raise or lower the signal
Method in brief: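 Read-out: alpha-tubulin immunofluorescence intensity by automated high-content imaging of fixed HepG2 cells after 24 h compound treatment. Ten concentrations, 0.39 to 200 uM, in duplicate; DMSO 0.5% v/v. Taxol positive control; DMSO-normalized bidirectional curve fitting.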

[13] = APR_HepG2_MitoticArrest_24hr: Apredica 24-hour HepG2 Assay for Mitotic Arrest (AID 2282910); settings: high-content imaging, actives raise or lower the signal
Method in brief: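 HepG2, 24 hr dosing, 0.39–200 uM, 0.5% DMSO final. Formaldehyde-fixed, Triton-permeabilised, anti-phospho-histone H3 plus Hoechst. ArrayScan imaging at 20x; bidirectional fit vs DMSO baseline.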

[14] = APR_HepG2_MitoMembPot_24hr: Apredica 24-hour HepG2 Assay for Mitochondrial Membrane Potential (AID 2282911); settings: imaging, actives raise or lower the signal
Method in brief: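 HepG2, 24 hr dosing, 10 concentrations 0.39–200 uM, 0.5% DMSO final. Live-cell MitoTracker Red CMXRos 250 nM 30 min, then 3.7% formaldehyde fix. HCS fluorescence imaging, 20x; bidirectional fit vs DMSO baseline.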

[15] = APR_HepG2_MitoMass_24hr: Apredica 24-hour HepG2 Assay for Mitochondrial Mass (AID 2282912); settings: high-content imaging, actives raise or lower the signal
Method in brief: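 HepG2, 24 hr dosing, 10 concentrations 0.39–200 uM in duplicate, DMSO 0.5% final. MitoTracker Red CMXRos 250 nM, 30 min pre-fix; 3.7% formaldehyde fix. Imaging-based fluorescence intensity; gain/loss fit vs DMSO baseline.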

[16] = APR_HepG2_p53Act_24hr: Apredica 24-hour HepG2 Assay for p53 Activation (AID 2282913); settings: high-content imaging, actives raise or lower the signal;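 further: p53 protein immunofluorescence averaged per cell in HepG2 with Hoechst nuclei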
Method in brief: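 Read-out: Cy5 immunofluorescence for p53 in fixed, permeabilized HepG2, imaged by HCS with Hoechst-defined nuclei. Dosing was 24 hr at 0.39–200 uM in 0.5% DMSO. Curves were fitted bidirectionally relative to DMSO.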

[17] = APR_HepG2_CellCycleArrest_72hr: Apredica 72-hour HepG2 Assay for Cell Cycle Arrest (AID 2282914); settings: high-content imaging, actives raise or lower the signal
Method in brief: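 HepG2, 72 hr exposure, 10-point 0.39–200 uM, duplicate, 0.5% DMSO final. Fix 3.7% formaldehyde 30 min RT, Triton X-100 0.5%, Hoechst 33342 2 ug/mL. ArrayScan 20x, six fields/well; DNA content per nucleus; bidirectional fit vs DMSO.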

[18] = APR_HepG2_P-H2AX_1hr: Apredica 1-hour HepG2 Assay for H2AX Phosphorylation (AID 2282673); settings: high-content imaging, actives raise or lower the signal
Method in brief: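 Phospho-H2A.x immunofluorescence (1:200, FITC secondary) plus Hoechst nuclear stain, quantified by high-content imaging in HepG2 after 1 hr compound exposure. Ten concentrations, 0.39 to 200 uM, in duplicate with 0.5% DMSO; fit both directions against DMSO.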

[19] = APR_HepG2_CellLoss_1hr: Apredica 1-hour HepG2 Assay for Cell Loss (AID 2282668); settings: high-content imaging;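 further: curves fitted both ways against DMSO so gain or loss of cells counts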
Method in brief: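 Cell number comes from high-content imaging of Hoechst-labelled nuclei in fixed HepG2 cells. Cells were exposed for 1 h to ten concentrations from 0.39 to 200 uM in 0.5% DMSO. Gain or loss was fitted against DMSO controls.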

[20] = APR_HepG2_MitoMass_1hr: Apredica 1-hour HepG2 Assay for Mitochondrial Mass (AID 2282674); settings: high-content imaging, actives raise or lower the signal
Method in brief: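 Mitochondrial mass is taken from MitoTracker Red CMXRos (250 nM, 30 min, pre-fixation) fluorescence imaged at 20x in HepG2 cells. Exposure lasted 1 hr across ten concentrations, 0.39 to 200 uM, 0.5% DMSO; DMSO baseline, bidirectional fitting.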

Measured: AC50

N#Cc1cc(Br)c(O)c(Br)c1
inactive: [1] | [2] | [3] | [4] | [5] | [6] | [7] | [8] | [9] | [10] | [11] | [12] | [13] | [15] | [16]
active: [14] 89.4 µM | [17] 100 µM

CCOc1cc(Oc2ccc(C(F)(F)F)cc2Cl)ccc1[N+](=O)[O-]
inactive: [1] | [2] | [3] | [4] | [5] | [6] | [7] | [8] | [10] | [11] | [12] | [13] | [14] | [15] | [16] | [17]

C=CCC1=C(C)C(OC(=O)C2C(C=C(C)C)C2(C)C)CC1=O (stereo not drawn)
active: [7] 100 µM | [10] 53.2 µM | [11] 55.8 µM [middle of 4 runs] | [12] 30.6 µM and 29.7 µM | [14] 112 µM | [15] 29 µM and 48.5 µM and 56.1 µM | [16] 42 µM | [17] 34.4 µM
inactive: [1] | [2] | [3] | [4] | [6] | [18] | [8] | [10] | [12] | [14] | [15] | [16] | [17]

CCCCOC(=O)c1ccccc1C(=O)OCCCC
inactive: [1] | [2] | [3] | [4] | [5] | [6] | [7] | [8] | [9] | [10] | [11] | [12] | [14] | [15] | [16] | [17]

Cc1c(F)c(F)c(COC(=O)C2C(/C=C(\Cl)C(F)(F)F)C2(C)C)c(F)c1F (stereo not drawn)
inactive: [1] | [2] | [3] | [4] | [5] | [6] | [7] | [8] | [10] | [11] | [12] | [14] | [15] | [16] | [17]

N#CC(CCc1ccc(Cl)cc1)(Cn1cncn1)c1ccccc1 (stereo not drawn)
inactive: [1] | [2] | [19] | [3] | [4] | [6] | [18] | [20] | [7] | [8] | [10] | [14] | [15] | [17]
active: [11] 102 µM | [12] 104 µM | [16] 103 µM

Fc1ccc(Oc2ccnc3cc(Cl)cc(Cl)c23)cc1
inactive: [1] | [2] | [19] | [3] | [4] | [6] | [20] | [7] | [8] | [10] | [12] | [14] | [15] | [16] | [17]
active: [11] 100 µM

COc1nc(NC(C)C)nc(NC(C)C)n1
inactive: [1] | [2] | [19] | [3] | [4] | [6] | [20] | [7] | [8] | [10] | [11] | [12] | [13] | [14] | [15] | [16] | [17]

CC1=C(C(=O)Nc2ccccc2)SCCO1
inactive: [1] | [2] | [19] | [3] | [4] | [5] | [6] | [20] | [7] | [8] | [10] | [11] | [12] | [14] | [15] | [16] | [17]

CC(C)Oc1cc(-n2nc(C(C)(C)C)oc2=O)c(Cl)cc1Cl
inactive: [1] | [2] | [3] | [4] | [6] | [18] | [7] | [8] | [10] | [13] | [14] | [15] | [16] | [17]
active: [11] 50.8 µM | [12] 46.4 µM

CC(Oc1ccc(Cl)cc1Cl)C(=O)O (stereo not drawn)
inactive: [1] | [2] | [19] | [3] | [4] | [5] | [6] | [18] | [7] | [8] | [10] | [11] | [12] | [13] | [14] | [15] | [16] | [17]

CN(C)C(=S)SSC(=S)N(C)C
inactive: [1] | [3] | [4] | [5] | [6] | [7] | [8] | [10] | [14] | [15] | [16]
active: [2] 2.06 µM | [11] 2.3 µM | [12] 17.6 µM | [17] 0.039 µM

Cc1cc(Cl)ccc1OCC(=O)O
inactive: [1] | [2] | [3] | [4] | [5] | [6] | [18] | [7] | [8] | [10] | [11] | [12] | [13] | [14] | [15] | [16] | [17]
